Test results reported in publication PMC4336329 (PLoS ONE, 2015).
The campaign covered roughly 310,000 compounds. About 14,000 (4.5%) showed an effect of 50% or more. The effect is printed as a negative number. What follows is part of a selection rich in strong results, with near analogues and random picks from the rest.

molecular target: human ether-à-go-go-related gene (hERG) potassium channel (human, UniProt Q12809); test: primary screen, population patch clamp on CHO cells stably expressing hERG; higher = less effect of the substance
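Also: peak tail current of the secondary pulse compared with the same well before compound.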

human ether-à-go-go-related gene (hERG) potassium channel, sequence (Q12809 whole entry, looked up): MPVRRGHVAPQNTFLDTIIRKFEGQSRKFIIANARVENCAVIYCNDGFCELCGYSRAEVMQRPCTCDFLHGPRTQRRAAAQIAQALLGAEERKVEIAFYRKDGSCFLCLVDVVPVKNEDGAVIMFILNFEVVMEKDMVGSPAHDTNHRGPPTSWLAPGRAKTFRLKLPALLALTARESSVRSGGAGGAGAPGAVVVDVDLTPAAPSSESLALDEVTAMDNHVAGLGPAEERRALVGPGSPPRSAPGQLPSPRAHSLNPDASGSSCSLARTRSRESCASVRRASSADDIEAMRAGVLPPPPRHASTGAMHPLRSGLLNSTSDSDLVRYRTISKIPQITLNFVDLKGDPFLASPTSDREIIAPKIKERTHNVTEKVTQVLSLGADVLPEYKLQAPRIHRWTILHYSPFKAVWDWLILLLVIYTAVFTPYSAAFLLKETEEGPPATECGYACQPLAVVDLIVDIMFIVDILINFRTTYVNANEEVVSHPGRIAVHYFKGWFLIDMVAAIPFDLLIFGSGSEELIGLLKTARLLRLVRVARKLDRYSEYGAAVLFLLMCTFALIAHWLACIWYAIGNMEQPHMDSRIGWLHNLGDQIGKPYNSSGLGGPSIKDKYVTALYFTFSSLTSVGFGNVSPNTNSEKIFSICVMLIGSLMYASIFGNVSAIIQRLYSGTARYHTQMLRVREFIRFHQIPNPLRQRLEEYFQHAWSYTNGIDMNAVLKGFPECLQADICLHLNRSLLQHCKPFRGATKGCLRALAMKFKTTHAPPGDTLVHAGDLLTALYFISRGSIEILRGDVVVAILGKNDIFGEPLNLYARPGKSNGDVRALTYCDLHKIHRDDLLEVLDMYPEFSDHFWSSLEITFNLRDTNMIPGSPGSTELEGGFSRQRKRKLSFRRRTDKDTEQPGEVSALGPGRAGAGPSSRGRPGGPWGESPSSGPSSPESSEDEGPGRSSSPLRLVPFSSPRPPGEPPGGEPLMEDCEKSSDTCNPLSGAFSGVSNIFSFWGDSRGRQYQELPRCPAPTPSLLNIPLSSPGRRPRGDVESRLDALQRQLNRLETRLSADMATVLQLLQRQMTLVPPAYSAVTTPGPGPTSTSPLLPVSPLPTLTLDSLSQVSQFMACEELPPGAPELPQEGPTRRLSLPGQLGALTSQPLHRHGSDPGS

| SMILES | hERG current change (%, negative = inhibition) at 10uM [%] |
| --- | --- |
| CCN(CC)S(=O)(=O)c1ccc2c(c1)nc(CCC(=O)OCC(=O)Nc1cc(OC)cc(OC)c1)n2C | -48.5 |
| O=[N+]([O-])c1cccc(-c2ccc(C(=S)N3CCN(c4ccccc4)CC3)o2)c1 | 27.7 |
| CNC(=O)c1ccccc1S(=O)c1ccccc1C#N (centres unmarked) | 2.49 |
| COCCn1c(SCC(=O)Nc2sc(C)c(C)c2C#N)nnc1-c1ccc(OC)cc1 | -52.1 |
| CC(C)NC(=S)N1CCN(C/C=C/c2ccccc2)CC1 | -15.5 |
| CN1CCN(S(=O)(=O)c2ccc(CNC(=O)c3ccccc3)s2)CC1 | 23.1 |
| COc1ccccc1N1CC(C(=O)OCc2nc(N)nc(Nc3ccccc3)n2)CC1=O (centres unmarked) | -15.8 |
| O=C(NCCCN1CCCC1=O)C1CCN(S(=O)(=O)c2cccc(Cl)c2Cl)CC1 | -18.7 |
| Cc1cc(NC(=O)c2cccs2)ncc1NC(=O)C(C)(C)C | 9.59 |
| O=C(CSc1nc2c(sc3ccccc32)c(=O)n1Cc1ccccc1)NCC1CCCO1 (centres unmarked) | 16.8 |
| CCCCNC(=O)Nc1nnc(-c2ccc(OCC)cc2)o1 | 10.1 |
| c1coc(Cn2c(-c3ccco3)nc3ccccc32)c1 | -10 |
| CCn1cc(CN2CCCC(C(=O)c3ccc(-c4ccccc4)c(F)c3)C2)cn1 (centres unmarked) | -57.6 |
| c1ccc2c(CSc3nnc(-c4ccncc4)o3)cccc2c1 | -12.8 |
| Cc1ccccc1CCNC(=O)C1CCCN(c2cnccn2)C1 (centres unmarked) | -0.76 |
| COc1ccc(C(=O)N2CCN(c3c(C)cccc3C)CC2)cc1OC | -68.8 |
| COC(=O)C1=C(C)Nc2ncnn2C1c1cccnc1 (centres unmarked) | 2.93 |
| COc1ccc(CN2CCC(C(=O)N(C)CCc3ccc(OC)c(OC)c3)CC2)c(OC)c1.O=C(O)C(=O)O | -44.9 |
| OC(COc1ccccc1)CN(Cc1ccccc1)CC(O)COc1ccccc1 (centres unmarked) | -9.08 |
| Cc1cccc(CN2CCCC(C(=O)c3cccc(OC(C)C)c3)C2)n1 (centres unmarked) | -40 |
| CC(NC(=O)NCCCC(=O)O)(C(F)(F)F)C(F)(F)F | 11.3 |
| CCN(CC(=O)NCCc1ccc(S(N)(=O)=O)cc1)Cc1nc2ccccc2c(=O)[nH]1 | 17.9 |

| SMILES | hERG current change (%, negative = inhibition) at 10uM [%] |
| --- | --- |
| Cc1cc(C)cc(OCC(=O)NNC(=O)CCN2C(=O)c3ccccc3C2=O)c1 | -14.8 |
| CC(=O)c1ccc(N/N=C2/CCCNC2=O)cc1 | 11.3 |
| O=C(/C=C/N1CCN(Cc2ccccc2)CC1)C(F)(F)F | 4.36 |
| COc1ccc(CC(=O)OCc2cc3ccc(C)cc3[nH]c2=O)cc1 | 9.18 |
| COc1ccc(C[C@H]2CN3C(=NC[C@@H]3Cc3ccccc3)N2CCNC(=O)c2ccc(C)c(Br)c2)cc1 | -74 |
| Cc1ccc(Cn2ccsc2=NC(=O)COC(=O)C(C)C)cc1 | -15.3 |
| Cc1ccccc1/C=C\c1nc2ccccc2c(=O)[nH]1 | 10.5 |
| CCc1ccc(-c2nc(CN3CCC(C(=O)NCc4ccc(F)cc4)CC3)c(C)o2)cc1 | -50.5 |
| CC(=O)Nc1c(C(=O)c2ccccc2)oc2ccccc12 | -10.3 |
| CCc1cccc(C)c1NC(=O)C1CCCN(S(C)(=O)=O)C1 (centres unmarked) | 23.6 |
| CCN(CC)CCN(C(=O)C1=COCCO1)c1nc2ccc(C)cc2s1.Cl | -78.3 |
| O=C(NC(=S)Nc1ccccc1[N+](=O)[O-])c1ccccc1 | 6.17 |
| O=C(Nc1ccc(Cl)cc1)N1CCN(C(=O)C2CCCO2)CC1 (centres unmarked) | 14.9 |
| CC(C)[C@H](NC(=O)N1CCn2c1nc1ccccc12)C(=O)N[C@@H](C(=O)O)c1ccccc1 | 17.7 |
| COc1ccc(C(CNC(=O)c2cc(S(=O)(=O)NCc3ccccc3)ccc2C)N2CCOCC2)cc1 (centres unmarked) | -19 |
| Fc1ccc(N2CCN(C3=Nc4cccc5cccc3c45)CC2)cc1 | -77 |
| O=C(COC(=O)c1cc[n+]([O-])cc1)Nc1ccc(Cl)cc1C(F)(F)F | 24.9 |
| Cc1cccc(NC(=O)CN2CCN(C(=O)c3ccc(OCc4cn5ccccc5n4)cc3)CC2)c1C | -46.5 |
| COc1ccc(CC(C)NCCc2ccc(OC)c(OC)c2)cc1 (centres unmarked) | -60.3 |
| O=C(CNC(=O)c1ccco1)OCc1ccc(Br)cc1 | 2.8 |
| CC(C(=O)Nc1ccccc1F)N1CCN(C)CC1.O=C(O)C(=O)O (centres unmarked) | 11.9 |
| Cc1cc(C)cc(-n2c(SCC(=O)NCc3ccc4c(c3)OCO4)nc3ccccc3c2=O)c1 | 15.9 |

| SMILES | hERG current change (%, negative = inhibition) at 10uM [%] |
| --- | --- |
| CCOC(=O)C1(CC2CCCCO2)CCN(S(=O)(=O)c2cccc(F)c2)CC1 (centres unmarked) | 29.8 |
| O=C(Nc1ccccc1)N1CCCN(Cc2ccccc2F)C1 | -8.48 |
| Cc1nc2ccccn2c1C(=O)N/N=C/c1ccc([N+](=O)[O-])cc1 | 2.88 |
| CN(Cc1ccccc1Cl)C(=O)c1cc2ccccc2o1 | -2.37 |
| CCN(CC(=O)NCc1ccc(Cl)cc1)C(=O)CSCC(=O)Nc1ccc(C)cc1 | -77.9 |
| COc1ccc(-c2n[nH]c(=S)n2C2CCCCC2)cc1 | 20.2 |
| Br.NC1(N)OC(CN2C(=O)c3ccccc3C2=O)CS1 (centres unmarked) | -5.75 |
| COc1ccc(-n2nc(C(=O)NCC(=O)NC(C)C)c3ccccc3c2=O)cc1Cl | 4.05 |
| CCn1c(=O)cc(OCC(=O)Nc2ccccc2N2CCN(C)CC2)c2ccccc21 | -58.3 |
| O=C1Nc2ccc(Br)cc2C(c2ccccc2Cl)=NC1O (centres unmarked) | -48.6 |
| Cc1nn(Cc2c(F)c(F)c(F)c(F)c2F)c(C)c1NC(=O)c1cccc(COc2ccc(Cl)cc2)c1 | 2.49 |
| CN(C)CC(O)COC(c1ccc(Cl)cc1)c1ccc(Cl)cc1 (centres unmarked) | -75.8 |
| CCn1c(=O)c2c(nc3n2CCCN3CCc2ccccc2)n(C)c1=O | -21.2 |
| COc1ccc(OCC(O)Cn2ccnc2C)cc1 (centres unmarked) | 5.09 |
| CC(CN1CCN(C/C=C/c2ccccc2)CC1)c1ccccc1.O=C(O)C(=O)O (centres unmarked) | -59.6 |
| O=C(CSc1nc(-c2ccccc2)nn1C(=O)c1ccccc1)Nc1cccc([N+](=O)[O-])c1 | 2.83 |
| COc1ccc(CCN(C)C(=S)NC(=O)c2ccc(F)cc2Cl)cc1OC | -20.4 |
| C=CCn1c(SCC(=O)Nc2ccc(NC(=O)c3ccco3)c(OC)c2)nnc1-c1ccncc1 | -6.37 |
| Cl.OC(COCc1ccccc1)CN1CCN(Cc2ccc3c(c2)OCO3)CC1 (centres unmarked) | -45 |
| O=C(Nc1ccccc1)c1c2c(nc3ccccc13)CCCC2 | -0.42 |
| C/C(=N\OCC(=O)OC(C)C(=O)Nc1ccc(C(N)=O)cc1)c1ccc2c(c1)OCO2 (centres unmarked) | 9.34 |
| O=C(COC(=O)c1ccccc1)Nc1cc(S(=O)(=O)N2CCCCCC2)ccc1Cl | 7.5 |

| SMILES | hERG current change (%, negative = inhibition) at 10uM [%] |
| --- | --- |
| O=C(Nc1ccc(O)cc1)C1CCCN1S(=O)(=O)c1ccc(F)cc1 (centres unmarked) | -1.44 |
| Cc1ccc2c(c1)NC(=O)C(CC(=O)NCCN(CC(C)C)CC(C)C)O2 (centres unmarked) | -24.7 |
| CCc1ccc(NC(=O)COC(=O)CCc2nc3cc(S(=O)(=O)N(CC)CC)ccc3n2C)cc1 | -60 |
| O=C(c1ccc(Br)o1)N1CCN(c2ccccc2F)CC1 | -4.94 |
| O=C(O)c1nccnc1C(=O)Nc1ccc(Cl)cn1 | 17.6 |
| CC(=O)C1=C(O)C(=O)OC1c1ccc(Cl)cc1 (centres unmarked) | 7.92 |
| COc1ccc(-c2ccc(SCC(=O)N3c4ccccc4CC3C)nn2)cc1OC (centres unmarked) | -4.75 |
| CCCOc1ccc(C(=O)N(Cc2cccs2)C2CCS(=O)(=O)C2)cc1 (centres unmarked) | -8.87 |
| CCCC(=O)Nc1cc(-c2nnc(OC)c3ccccc23)ccc1N1CCOCC1 | -42.9 |
| O=C(OCC(=O)N1CCCCCC1)c1cnc(Cl)c(Cl)c1 | -2.83 |
| COc1ccc(-n2nc3c(c2NC(=O)c2ccc(S(=O)(=O)N4CCOCC4)cc2)CS(=O)(=O)C3)cc1 | 14.6 |
| CC(C)(C)c1ccc(OCC(=O)N2CCN(c3ccccn3)CC2)cc1 | -51.7 |
| CCc1cc(CNC(=O)c2cccc(OC3CCN(S(C)(=O)=O)CC3)c2)on1 | -70.3 |
| C=CCOc1ccc2oc(=O)cc(C)c2c1 | -1.62 |
| CCc1ccc(C(=O)/C=C/NCc2ccc(F)cc2)cc1 | -4.74 |
| Cc1cccc(NC(=O)COc2ccccc2C)n1 | 7.83 |
| CCC(CC)C(=O)Nc1nnc(S(=O)(=O)N2CCc3ccccc32)s1 | 17.9 |
| CCN(CC)CCNC(C(=O)Nc1cc(C(F)(F)F)ccc1Cl)c1ccccc1 (centres unmarked) | -76.4 |
| OCCC#Cc1ccc(CN2CCN(Cc3ccsc3)C(CCO)C2)cc1 (centres unmarked) | -4.59 |
| CCN(CC)CCN(C(=O)CCOc1ccccc1)c1nc2ccc(F)cc2s1.Cl | -8.61 |
